Laboratory results from article PMC9574860, “Chemical Toolkit for PARK7: Potent, Selective, and High-Throughput” (Journal of Medicinal Chemistry, 2022).
Out of some 7,900 compounds screened, about 400 (5.1%) showed an effect of 50% or more. For the sample, strong results were picked, then their nearest neighbours and some compounds at random.

target: Parkinson's disease protein 7 (PARK7/DJ1) (human, UniProt Q99497); test: primary screen, percent inhibition; read as competition with a fluorescent probe by fluorescence polarization; higher = more effect of the substance; conditions: 100 µM
Sequence (Q99497 whole entry, looked up, the tested form may be a part): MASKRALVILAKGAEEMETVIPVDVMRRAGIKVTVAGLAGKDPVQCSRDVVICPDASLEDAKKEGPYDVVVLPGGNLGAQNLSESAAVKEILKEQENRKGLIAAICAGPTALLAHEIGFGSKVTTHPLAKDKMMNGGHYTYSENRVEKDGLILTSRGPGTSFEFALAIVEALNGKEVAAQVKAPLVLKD
Outline: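 Covalent fragments at 100 μM final were incubated 2 h with 0.2 μM PARK7, then 20 nM probe JYQ-107 added for a further 2 h. Fluorescence polarization read at 480/520 nm; relative FP loss versus reference controls gave remaining enzyme activity.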

SMILES	Inhibition % [%]
Cc1cccc2c(=O)[nH]c(C(Cl)=Cc3ccnn3C)nc12	6.42
O=C(C1CCOCC1)N1CCC(S(=O)(=O)F)C1 (centres unmarked)	19.5
CC(c1ccc(F)cc1)N(C)C(=O)CCl (centres unmarked)	96.3
CN(Cc1ccc(Cl)s1)C(=O)CCl	30.4
Cc1oncc1Cn1c(-c2ccncc2)noc1=O	59.3
O=C1NC(c2ccccc2)C12CCCC2 (centres unmarked)	3.32
CCC(C)c1ccc(NC(=O)CCl)cc1 (centres unmarked)	99.1
NS(=O)(=O)c1cccc(NC(=O)CCCl)c1	4.37
O=S(=O)(F)c1ccc(S(=O)(=O)Nc2cccnc2O)cc1	8.42
N#Cc1ccc2cc(N)ccc2n1	101
O=C(CCl)Nc1ccc(Cl)c(C(F)(F)F)c1	26.2
O=C(CCCl)NC1CCCCC1	3.8
O=c1oc2cc(OCC3CO3)ccc2c2c1CCC2 (centres unmarked)	10.6
O=C(O)c1cccnc1S	5.3
O=C(CCl)Nc1ccc(F)c(F)c1F	32.8
CCN(Cc1ccc(Cl)s1)C(=O)CCl	9.61
N#Cc1ncn(-c2ncc(C(F)(F)F)cc2Cl)n1	6.83
C=CC(=O)N1CCN(C(=O)CN2C(=O)CCC2=O)CC1	6.08
CC1(C)OB(c2ccnn2-c2ccccc2)OC1(C)C	14.9
CN(CC(=O)Nc1ccc(F)cc1)C(=O)CCl	94.2
Cn1nccc1C12CCOCC1O2 (centres unmarked)	9.22
O=C(CCCl)Nc1cccc(F)c1	5.31
O=C(N[C@H]1CC[C@@H](CS(=O)(=O)F)C1)c1cccs1 (racemic)	96.8
N#Cc1ccc(Cl)cc1N1CCC(C2OCCO2)CC1	2.51
CN(CC(=O)Nc1cccc(Cl)c1)C(=O)CCl	93.8

SMILES	Inhibition % [%]
CC1CC(Sc2ncnc3ccccc23)C(=O)O1 (centres unmarked)	4.79
CCOC(=O)c1ccccc1NC(=O)CCl	7.46
Cc1csc2ccc(B(O)O)cc12	5.69
C=CCn1c(C)cc(C(=O)CCl)c1C	58.7
Cc1nc(C=CC(=O)N2CCC(C)(C(=O)O)C2)cs1 (centres unmarked)	5.72
O=C(CCl)NCC(=O)c1ccccc1	4.23
CCn1c(C)cc(C(=O)Cn2cnc(C#N)n2)c1C	0.239
CC(C)CN1CCN(c2ccc(C#N)nc2)C(C)C1=O (centres unmarked)	5.84
NS(=O)(=O)c1ccc(CCNC(=O)CCl)cc1	17.2
CC1CN(C(=O)CN2CCSC2=O)C(C)CO1 (centres unmarked)	4.59
CC1(C)OB(C2CNC2)OC1(C)C.O=C(O)C(F)(F)F	11.6
Cc1c(NC(=O)c2cccnc2S)cnn1CCC(C)C	3.61
C=CC(=O)Nc1cc(NC(=O)C2CCC2)ccc1F	19.5
O=C(CCl)N1CCc2sccc2C1	83.6
C=CC(=O)NC1CC(OCC)C12CCCC2 (centres unmarked)	8.99
O=C(CCl)NCC1Cc2ccccc2O1 (centres unmarked)	26.5
N#Cc1cccc(NC[C@H]2CCO[C@@H]2c2ccccc2)n1	3
O=C(CCl)c1cn(-c2ccc(F)cc2)nn1	5.02
CCN(Cc1ccc2c(c1)OCCO2)C(=O)CCl	17.9
C=CC(=O)N1CCC(c2ccnn2C)CC1	4.28
O=C(CCl)NC(=O)c1cccs1	23.4
COC(=O)c1ccc(CS(=O)(=O)F)cc1	7.95
O=C(CCl)N1CCN(C(=O)c2cccs2)CC1	40.3
CN1C(=O)C(C#N)=C(N)C12CCCC2	9
Cc1cc(C(=O)CCl)c(C)n1-c1ccc(F)cn1	5.68

SMILES	Inhibition % [%]
O=C(CCl)Nc1ccc(OC(F)F)c(Cl)c1	45.8
c1ncc(C2OCCO2)s1	38.6
C=CC(=O)NCCc1noc(-c2ccccn2)n1	11
Cc1c(C#N)c(NC(=O)CCl)n(C2CCCCC2)c1C	15.6
C=CC(=O)Nc1ccc(C)cn1	0.151
CN(C)C=C(C#N)c1ccccn1	19.1
CC1CC1C(=O)N1CC(CS(=O)(=O)F)C1 (centres unmarked)	16.8
C=CC(=O)NC1CCCC1C(=O)NC (centres unmarked)	9
C=CC(=O)N1CCC(C#N)(COC)CC1	5.2
Cc1cccc(C)c1N1C(=O)CN=C1S	1.33
O=C(CCl)Nc1ccc(S(=O)(=O)N2CCOCC2)cc1	87.4
CCN(c1ccc(C(=O)CCl)cc1)S(C)(=O)=O	95.1
O=C(c1cccs1)N1CCC(CS(=O)(=O)F)C1 (centres unmarked)	97.1
C=CC(=O)N1CCN(c2c(F)cccc2OC)CC1	12
N#Cc1ncn(CCC(=O)NCc2ccc(F)cc2)n1	7.22
COc1cc(C=C(C#N)C(N)=O)ccc1OC(C)C	4.85
N#Cc1nc(N2CCOCC2)ccc1Cl	8.71
Cc1oncc1C(=O)CCl	40.2
O=c1c2ccccc2nc(S)n1CCS	7.43
Cc1ccc2[nH]c3c(c2c1)CN(C(=O)n1ccnc1)CC3	67.1
C=CC(=O)NC(C)(C)c1noc(C(C)(C)C)n1	17.1
C#CC(=O)Cc1ccccc1	7.8
O=C(CCl)Nc1cccc(C(=O)O)c1	13.2
O=C(Nc1cccc(S(=O)(=O)F)c1)c1ccoc1C(F)(F)F	96.8
COc1ccc(CN2CCN(C(=O)CCl)CC2)cc1.Cl	10.6

SMILES	Inhibition % [%]
O=C(CCl)NCCCN1CCCC1=O	3.35
C=CC(=O)N(C)CC(=O)Nc1cc(C)c(=O)n(C)c1	54.5
N#Cc1cc(C(=O)Nc2ccccc2)c(N)nc1S	1.51
N#Cc1ncccc1OCCc1ccccc1	13.6
O=C(O)CC1CC(=O)N1 (centres unmarked)	65.7
N#Cc1ccnc(C(F)(F)F)c1	14.9
OB(O)c1ccc(OCC(F)(F)F)cc1F	13
N#Cc1ccc(C(=O)O)c(=O)[nH]1	83.7
O=C(CS)Nc1ccccc1	50.4
CC1(C)OB(c2cc(Cl)ccc2N)OC1(C)C	13.4
C=CC(=O)NCC1(C)CCOC2(CCC2)C1 (centres unmarked)	13.5
COc1ccccc1C(C)N(C)C(=O)CCl (centres unmarked)	31.5
CC1(CO)CCCC1Nc1ccc(C#N)nc1 (centres unmarked)	6.61
N#Cc1nc2cc(N)ccc2s1	55.6
C=CC(=O)NCc1cc2n(n1)CCC2	10.7
CN(C)C=CC(=O)c1cc2ccccc2o1	0.589
Cc1nc2ccccc2nc1S	2.7
N#Cc1cccc(S(=O)(=O)F)c1	97.3
CN(CCc1nccs1)C(=O)c1cccnc1S	5.89
Cc1ccccc1N1CCN(C(=O)n2ccnc2)CC1	8.38
Cc1nc2ccccc2nc1SC1CCOC1=O (centres unmarked)	70.3
CN(Cc1ccsc1)C(=O)CCl	37.6
COc1ccc2nc(C#N)ccc2c1	3.18
C=CC(=O)NCc1nnc(C2CC2)o1	6.84
O=S1(=O)C=CC(c2ccccc2)C1 (centres unmarked)	12.1

SMILES	Inhibition % [%]
O=C(Nc1cccc(S(=O)(=O)F)c1)C1(CF)CCC1	95.8
O=C(O)c1ccc(S(=O)(=O)F)c(Cl)c1	94.7
CS(=O)(=O)Nc1ccc(C(=O)CCl)cc1	75.1
O=C(CCl)Nc1cc(C(F)(F)F)ccc1Cl	4.72
CC(C)CC(=O)NNS(=O)(=O)c1cccc(S(=O)(=O)F)c1	98.2
O=C1CCc2cc(OCCCl)ccc2N1	6.21
CC=C(C#N)c1ccc2c(c1)OCO2	12.1
C=CC(=O)N(C)CC(=O)Nc1cc(C)on1	7.52
Cc1cnccc1NS(=O)(=O)c1ccc(S(=O)(=O)F)cc1	18.9
C=CC(=O)Nc1ccc(F)c(F)c1	7.82
CC1(C)OB(c2cccc3c2CCC3)OC1(C)C	3.3
O=S(=O)(F)c1ccc(S(=O)(=O)Nc2ccsc2)cc1	27.7
Cc1nn(-c2ccccc2)c(C)c1CNC(=O)CCl	13.2
Cc1nc(C2CC2)nc(S)c1C(=O)O	51.1
C=CC(=O)N1CCOC(c2ccccc2)C1 (centres unmarked)	4.98
N#Cc1nccnc1N1CCC(C(F)(F)F)CC1	2.52
C=CC(=O)N1CCC2(CCSCC2)CC1	5.26
COc1ccc(CS(=O)(=O)F)cc1[N+](=O)[O-]	18.4
Cc1ccc(Cl)c(OCC2CO2)c1 (centres unmarked)	7.81
C=CC(=O)Nc1ccc2c(c1)COC2	11.5
COc1ccc(Cl)cc1NC(=O)CCl	14.9
COc1ccc(NC(=O)CCCl)cc1	4.56
CC(C)N1CCC(NC(=O)CCl)CC1.Cl	2.57
O=C(O)c1cccc(NS(=O)(=O)C=Cc2ccccc2)c1	-0.0382
COc1ccccc1CN(C)C(=O)CCl	98.6
